From PubChem BioAssay AID492996 (Johns Hopkins Ion Channel Center, 2010) come the findings set out here.

Structures are written as SMILES. Measured potencies and affinities stand elsewhere. The source made the active and inactive calls.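 The calls were made as follows: active = peak inhibition of the TRPC4 channel signal over 30% at some dose, with a fitted dose response curve; inactive = no inhibition or no dose response curve.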

For this assay, the target named is Short transient receptor potential channel 4 (Mus musculus) (UniProt Q9QUQ5). The assay is described as follows: TRPC4 inhibition under acetylcholine activation, SAR follow-up, cell-based, acetylcholine stimulus, HEK293 TRPC4, Fluo-4 (AID 492996).
Short transient receptor potential channel 4 (Mus musculus), sequence (Q9QUQ5 whole entry, looked up): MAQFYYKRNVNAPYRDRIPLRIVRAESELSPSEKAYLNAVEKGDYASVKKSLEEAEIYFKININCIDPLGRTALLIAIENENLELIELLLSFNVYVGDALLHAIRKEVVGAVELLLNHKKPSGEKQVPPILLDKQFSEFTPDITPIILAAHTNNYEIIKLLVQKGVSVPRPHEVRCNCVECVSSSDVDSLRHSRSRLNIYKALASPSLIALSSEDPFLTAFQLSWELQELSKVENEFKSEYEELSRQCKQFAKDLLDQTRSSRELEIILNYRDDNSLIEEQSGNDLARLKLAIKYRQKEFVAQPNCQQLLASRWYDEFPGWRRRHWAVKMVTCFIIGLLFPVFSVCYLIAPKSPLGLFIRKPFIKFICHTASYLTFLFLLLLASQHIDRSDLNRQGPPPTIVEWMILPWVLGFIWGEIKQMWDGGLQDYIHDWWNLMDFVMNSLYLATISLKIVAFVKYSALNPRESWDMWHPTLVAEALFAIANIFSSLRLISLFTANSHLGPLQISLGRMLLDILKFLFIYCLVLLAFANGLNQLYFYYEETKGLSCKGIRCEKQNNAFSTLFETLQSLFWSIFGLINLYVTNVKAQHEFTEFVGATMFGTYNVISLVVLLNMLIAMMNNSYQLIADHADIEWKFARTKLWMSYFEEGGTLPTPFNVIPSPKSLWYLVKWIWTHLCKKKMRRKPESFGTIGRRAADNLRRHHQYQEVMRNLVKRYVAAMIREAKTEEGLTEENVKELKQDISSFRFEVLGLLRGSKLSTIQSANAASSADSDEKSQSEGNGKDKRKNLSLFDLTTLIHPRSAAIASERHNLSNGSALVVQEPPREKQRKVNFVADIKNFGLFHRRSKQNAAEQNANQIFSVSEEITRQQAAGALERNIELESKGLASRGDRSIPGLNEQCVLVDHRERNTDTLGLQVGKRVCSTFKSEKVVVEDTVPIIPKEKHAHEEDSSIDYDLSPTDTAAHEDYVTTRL

Turning to `Cc1cc(N2CCNCC2)nc2ccccc12`, the result was inactive.
